Laboratory results reported in ChEMBL document CHEMBL4513216, “Probing the Open Global Health Chemical Diversity Library for Multistage-Active Starting Points for Next-Generation Antimalarials” (ACS Infect Dis, 2020).
In all, about 69,000 compounds went through this assay and about 8,600 (12%) showed an effect of 50% or more. Many of the other results were omitted from the sample, so strong results are more common in it than they were.

What follows are molecules tested on Plasmodium berghei (assay: Screen against P. berghei liver stage (PbLuc), transformed with Luciferase, at 10uM). Details: tested at 10 uM.
Format: functional, HepG2
Cc1nc(N(C)C)nc(C)c1NS(=O)(=O)c1ccc(F)cc1F was tested, and the INHIBITION was -7.81%.
For CN1CCN(C2CCN(CCOc3ccccc3)CC2)C1=O, the INHIBITION was 40.2%.
Work on Cc1ccc(CNc2cc3[nH]c(O)nc3cc2C)cc1 yielded an INHIBITION of -46.3%.
CCOCC1CCN(C(=O)C(c2cccc(F)c2)N(C)C)CC1 (stereo not drawn) gave an INHIBITION of 17.5%.
Work on Cc1ccc(-c2nc(CN3C[C@@H](C)NC[C@@H]3C)c(C)o2)s1 yielded an INHIBITION of 50.4%.
Cc1ncc(-c2ccnc(NC3CC3)n2)c(-c2cccnc2)n1 was tested, and the INHIBITION was 2.6%.
CCn1nc(C)c2nc(C(C)C)nc(NCCc3ccc(O)cc3)c21 was tested, and the INHIBITION was 68.1%.
Molecule Cc1ccccc1C(=O)N1CC[C@@H](N(C)C)[C@@H]1Cc1cnn(C)c1 has an INHIBITION of 34.6%.
Fc1ccc(CN2CCCC(c3nnc(-c4cnccn4)o3)C2)cc1F (stereo not drawn) showed an INHIBITION of 58.6%.
Molecule CC(C)n1nc2c(cc1=O)CN(c1nc3ccccc3s1)CC2 has an INHIBITION of 35%.
Molecule O=C(c1ccc(-n2cnnc2)cc1Cl)N1CCCC2(CCNC2)C1 (stereo not drawn) has an INHIBITION of 35.1%.
For O=C(c1ccc(CN2CCCC2)cc1)N1CCCC(n2cccn2)C1 (stereo not drawn), the INHIBITION was 11.7%.
In the case of CN1CCOC(C(=O)Nc2nc(-c3ccc(Cl)cc3)n[nH]2)C1 (stereo not drawn), the INHIBITION is reported as -29.5%.
In the case of Cc1ccc(-c2nc(CC(=O)NCC3CCCOC3)cs2)o1 (stereo not drawn), the INHIBITION is reported as 44.3%.
CC(=O)Nc1ccc(C(=O)N(C)Cc2ccc(F)cc2F)s1 gave an INHIBITION of 56%.
COCCNc1nc(N2CCCC2)nc2nccnc12 showed an INHIBITION of 6.29%.
CC(C)NC(=O)c1cc2c(nc1N(C)C)CCN(S(=O)(=O)C1CC1)CC2 gave an INHIBITION of -37.9%.
CNC(=O)[C@@H](c1ccccc1OC)N1CCC[C@H]1C(=O)N1CC[C@@H](O)C1 was tested, and the INHIBITION was -63.5%.
CCN(CC)C(=O)CNC(=O)c1ccc(-c2ccsc2)nc1C showed an INHIBITION of 34.5%.
Work on O=C(c1cnccn1)N1CCCC2(CCN(c3ccccn3)C2)C1 (stereo not drawn) yielded an INHIBITION of -16.1%.
Cc1noc(C)c1CN(C)Cn1c(=O)oc2ccccc21 was tested, and the INHIBITION was 50.4%.
O=C(c1ccc(S(=O)(=O)NCc2ccon2)cc1)N1CCCCCC1 was tested, and the INHIBITION was -6.21%.
Work on Cc1ccsc1CNC(=O)c1ccc(N2CCNC2=O)cc1 yielded an INHIBITION of 25.2%.
With Cc1ccc2cc(C(=O)N3CCN(S(C)(=O)=O)CC3)[nH]c2c1 the INHIBITION was -11.4%.
For OCc1nnn2c1CN(Cc1cccnc1)CCC2, the INHIBITION was 29%.
With CCN(CCn1c(=O)oc2ccccc21)CC1CCOCC1 the INHIBITION was 64.9%.
COCCNC(=O)N1CCOCC1c1c(C)nn(C)c1C (stereo not drawn) showed an INHIBITION of 51%.
Molecule COCC1COCCC12CCN(Cc1nccs1)CC2 (stereo not drawn) has an INHIBITION of 22.6%.
Cc1csc2ncc(-c3ccnc(N4CCCC4)n3)c(=O)n12 showed an INHIBITION of -71.6%.
Molecule COCC(=O)N1CCC2(CC1)CC(N1CCOCC1)c1ccc(C)cc12 (stereo not drawn) has an INHIBITION of -24.8%.
In the case of Cn1cc(CCNC(=O)N2CCCC(c3nncn3C)C2)cn1 (stereo not drawn), the INHIBITION is reported as -18%.
COc1ccc(OC2CCN(C(=O)c3ccc(C(C)=O)s3)CC2)cc1 gave an INHIBITION of 71.5%.
O=C(NCC(=O)N1CCCC1Cc1cccc(F)c1)c1ccccn1 (stereo not drawn) showed an INHIBITION of -6.51%.
Molecule Cc1nnc(C(NS(=O)(=O)c2cc(C#N)ccc2C)C(C)C)[nH]1 (stereo not drawn) has an INHIBITION of 49.1%.
CC(C)=CCN1CCN(Cc2cccc(C)n2)CC1CCO (stereo not drawn) was tested, and the INHIBITION was 67.4%.
Work on N#Cc1cccnc1N1CCCN(C(=O)CCn2cccn2)CC1 yielded an INHIBITION of 29.2%.
In the case of CCC(C)(C)NC(=O)Cn1nc(C)nc1-c1ccccc1, the INHIBITION is reported as -31.5%.
With C=c1ncsc1=C1NN=C(C2CCCN2C(=O)CCn2cccn2)O1 (stereo not drawn) the INHIBITION was 16.575%.
For Cc1cc(C(=O)N2CCCC(n3cncn3)C2)c(C)n1CC1CC1 (stereo not drawn), the INHIBITION was -41.6%.
Work on CCCc1cc(N2CCCC2Cn2nc(C)cc2C)n2ncnc2n1 (stereo not drawn) yielded an INHIBITION of -48.1%.
Molecule O=c1c2ccccc2nnn1CN(CC1CCOC1)C1CC1 (stereo not drawn) has an INHIBITION of -5.92%.
With CN1CCOCC2(CCCN(C(=O)c3ccccc3F)C2)C1 (stereo not drawn) the INHIBITION was 34.6%.
With c1ccc(OCc2cscn2)c(CNC2CCc3ncnn3C2)c1 (stereo not drawn) the INHIBITION was 3.1%.
Work on Cc1ccc2nc(NCCCN3CCCCCC3=O)n(C)c(=O)c2c1 yielded an INHIBITION of 8.97%.
Cc1nn(C)c(N(C)C)c1CNCc1ccnc(N2CCCCC2)c1 showed an INHIBITION of -56.7%.
O=C1CCc2cc(C(=O)NCc3ccc(Cl)s3)ccc2N1 gave an INHIBITION of -28.6%.
In the case of Cc1nc(C2CCCN2CCOCC2CC2)no1 (stereo not drawn), the INHIBITION is reported as -77.6%.
CCS(=O)(=O)c1ncc(CN2CCSCC2)n1CCc1ccccc1 was tested, and the INHIBITION was 58.9%.
CN(C)C(=O)NC1COC2(CCN(Cc3ccccc3)CC2)C1 (stereo not drawn) gave an INHIBITION of 37.5%.
Work on Cc1cc(C(=O)N(C)Cc2cccs2)nc(N2CCOCC2)n1 yielded an INHIBITION of 19.3%.
CC(C)(CNc1ccc(C#N)c(C(F)(F)F)c1)C(N)=O gave an INHIBITION of -21%.
With COCc1noc(-c2ccc(N3CCCCC3COC)nc2)n1 (stereo not drawn) the INHIBITION was 48.5%.
With Cc1cnc(N2C[C@@H]3CN(C4CCOC4)CCC[C@]3(C(=O)O)C2)nc1 (stereo partly drawn) the INHIBITION was 24.9%.
N#Cc1cccc(OCCN2CCOC(Cn3cccn3)C2)c1 (stereo not drawn) showed an INHIBITION of 0.411%.
In the case of CCC(=O)N1CCC(n2cc(C(C)(C)O)nn2)CC1, the INHIBITION is reported as 42.1%.
Work on O=C(c1ccco1)N1CCCC1C1CCN(Cc2ccccc2)CC1 (stereo not drawn) yielded an INHIBITION of 21.3%.
For Cc1nc(C2CCCN2Cc2nccn2CC(F)(F)F)no1 (stereo not drawn), the INHIBITION was 21.6%.
For O=C(N1CCOCC1)N1CCN(c2ccc(Cl)nn2)C(=O)C1, the INHIBITION was 24.2%.
Cc1cccc(OCCNC(=O)Cn2ccc(C)cc2=O)c1 showed an INHIBITION of 28.7%.
O=C(c1ccc(F)cc1)N1CCC2(CCCN2CC2CC2)CC1 was tested, and the INHIBITION was 26.6%.
With O=C1CCC2(CCCN(Cc3ccccc3F)C2)N1CC1CC1 (stereo not drawn) the INHIBITION was -19.6%.
For CN1CCN(C(CNC(=O)c2ccc(Cl)cc2F)c2cccs2)CC1 (stereo not drawn), the INHIBITION was 66.7%.
For Cc1csc2c(=O)n3c(nc12)CCN(C(=O)c1cccnc1)CC3, the INHIBITION was 36.4%.
CNC(=O)[C@H]1C[C@H]2OCC[C@H]2N(Cc2ccc(C)o2)C1 was tested, and the INHIBITION was 10.3%.
Molecule CC1COCCN1C(=O)c1ccc(=O)n(CCOc2ccccc2)n1 (stereo not drawn) has an INHIBITION of 4.41%.
With CC(C)CC1CC(=O)Nc2c1cnn2Cc1ccco1 (stereo not drawn) the INHIBITION was 50.2%.
Work on COc1cccc(CC2(CO)CCCN(c3nccs3)C2)c1 (stereo not drawn) yielded an INHIBITION of 3.46%.
For O=C(Cc1ccc(Cl)cc1)N[C@@H]1CCC[C@@H](O)[C@@H]1O, the INHIBITION was 14.21%.
